Bioassay records as filed in PubChem BioAssay.
PostGolgi ctrl: growth inhibition of yeast control strain, primary screen, counter-screen for post-Golgi transport modulator project. AID 738, 2007. efflux-deficient yeast background strain, growth absorbance A615, 16 h. inhibition, % at 10 µM. 5% of 98,000 active
CYP2C19 inh: blockers of cytochrome P450 2C19 activity – biochemical, luminescence, ADME assay, primary screen; P33261; CYP2C19 Supersomes, luciferin-H EGE luminescence, 30 min; inhibition, % at 5 µM; 21% of 96,000 active;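 active means CYP2C19 inhibition above a set limit at 5 µM in the primary screen, cut at about 50% in these data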;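 further: plate controls were negative control wells for no effect and 2.5 mM tranylcypromine positive control for full effect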
Target sequence (P33261 whole entry, looked up): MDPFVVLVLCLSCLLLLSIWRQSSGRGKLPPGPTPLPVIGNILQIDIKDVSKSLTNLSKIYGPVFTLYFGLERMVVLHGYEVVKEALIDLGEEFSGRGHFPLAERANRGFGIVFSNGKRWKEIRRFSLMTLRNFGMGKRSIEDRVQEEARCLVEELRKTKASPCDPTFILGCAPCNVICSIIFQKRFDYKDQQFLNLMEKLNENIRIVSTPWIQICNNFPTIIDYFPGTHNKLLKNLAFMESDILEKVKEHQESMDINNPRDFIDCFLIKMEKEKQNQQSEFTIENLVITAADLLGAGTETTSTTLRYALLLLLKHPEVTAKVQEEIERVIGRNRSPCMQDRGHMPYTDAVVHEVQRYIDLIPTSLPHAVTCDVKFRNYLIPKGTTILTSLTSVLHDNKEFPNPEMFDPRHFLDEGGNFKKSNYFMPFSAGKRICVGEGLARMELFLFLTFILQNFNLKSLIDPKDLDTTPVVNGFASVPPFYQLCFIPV
PostGolgi yeast: phenotypic screen on post-Golgi transport, primary screen; post-Golgi transport phenotypic cell assay; 0.9% of 98,000 active; inhibition, % at 10 µM;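 further: yeast cells grown in 1536-well plates; yeast grown about 18 h at 30C before absorbance read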
CYP2C9 activ: human CYP2C9 activators, primary screen, biochemical, luminescence; recombinant CYP2C9, luciferin-H conversion; hits give high values; factor 1 = untreated enzyme, 0 = blocked; AID 1024, 2008; 1.4% of 96,000 active; Cytochrome P450 2C9 (Homo sapiens), P11712; activation factor at 5 µM;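 active means activation factor of 2 or more for CYP2C9 at a 5 µM dose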;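 further: 0 = sulfaphenazole-blocked wells and 1 = vehicle-only wells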
CYP2C19 act: human CYP2C19 activators, primary screen, biochemical, luminescence | recombinant CYP2C19, luciferin-H EGE luminescence; hits give high values; 0 = fully inhibited enzyme, 1 = untreated enzyme | activation factor at 5 µM | 96,000 tested, under 10 active | AID 1025, 2008;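 active means activation factor of at least 2 at 5 µM in the primary screen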;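 further: 0 = wells with 2.5 mM tranylcypromine and 1 = vehicle-only wells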
CYP2C9 inhib: blockers of cytochrome P450 2C9 activity – biochemical, luminescence, ADME assay, primary screen; P11712; CYP2C9 Supersomes, luciferin-H conversion; inhibition, % at 5 µM; 20% of 96,000 active;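 active means blocking of liver enzyme CYP2C9 beyond about 50% at 5 µM, limit read from the data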
Numbers without * were called inactive. A selection: hits, their analogues and other compounds. The true share with any hit is near 32%. Unless noted, no stated cut-off is given here; in the data, active means inhibition above about 30%; inactive means the rest.

CC(C)c1nc2oc3c(NCC4CCCO4)ncnc3c2c2c1COC(C)(C)C2 (configuration not stated) was read as PostGolgi ctrl 34.5*, CYP2C19 inh 7.8, PostGolgi yeast 12.8, CYP2C9 activ 0.8, CYP2C19 act 0.9 and CYP2C9 inhib 20.1.
Screening N#Cc1c(/N=C/C=C/c2ccccc2)sc2c1CCCC2 returned PostGolgi ctrl 4.7, CYP2C19 inh 13.7, PostGolgi yeast 4.2, CYP2C9 activ 1.3, CYP2C19 act 0.9 and CYP2C9 inhib -27.0.
For O=C1C2CC=CCC2C(=O)N1c1ccc(Cc2ccncc2)cc1 (configuration not stated) the results were PostGolgi ctrl 17.7, CYP2C19 inh 68.4*, PostGolgi yeast -0.8, CYP2C9 activ 0.1, CYP2C19 act 0.3 and CYP2C9 inhib 85.3*.
Screening Cc1cc(Br)cn2ccnc12 returned PostGolgi ctrl -9.4, CYP2C19 inh -13.5, PostGolgi yeast 2.8, CYP2C9 activ 1.2, CYP2C19 act 1.1 and CYP2C9 inhib -18.3.
For CCCCCCn1c(CN2CCN(C)CC2)nc2c1c(=O)n(C)c(=O)n2C the results were PostGolgi ctrl 14.2 and PostGolgi yeast 5.6.
COc1ccc(OC)c(-c2csc(N(Cc3ccco3)C(=O)c3cccs3)n2)c1 was read as PostGolgi ctrl 3.1, CYP2C19 inh 77.8*, PostGolgi yeast -8.0, CYP2C9 activ 0.2, CYP2C19 act 0.2 and CYP2C9 inhib 84.6*.
COc1ccc(-c2ncncc2-c2csc(C)n2)c(O)c1 was read as PostGolgi ctrl 3.7, CYP2C19 inh 88.9*, PostGolgi yeast -0.8, CYP2C9 activ 0.5, CYP2C19 act 0.1 and CYP2C9 inhib 48.6.
For O=C(O)CCCCCNC(=O)CCn1cnc2ccccc2c1=O the results were PostGolgi ctrl 2.4, CYP2C19 inh 2.9, PostGolgi yeast 2.4, CYP2C9 activ 1, CYP2C19 act 1 and CYP2C9 inhib 4.9.
`COc1ccc2[nH]c(=O)c(CN(CCCN(C)C)C(=O)Nc3ccc(F)cc3)cc2c1` gave PostGolgi ctrl 9.8, CYP2C19 inh 15.6, PostGolgi yeast 2.5, CYP2C9 activ 1.1, CYP2C19 act 0.8 and CYP2C9 inhib -5.3.
`CCOC(=O)CSc1nnc(CNC(=O)c2ccc(OC)cc2)n1C1CCCCC1` gave PostGolgi ctrl -2.1, CYP2C19 inh 75.1*, PostGolgi yeast -7.6, CYP2C9 activ 0.9, CYP2C19 act 0.2 and CYP2C9 inhib 14.9.
`Cc1cc(C)c2c(CN3CCN(C/C=C/c4ccccc4)CC3)cc(=O)oc2c1` gave PostGolgi ctrl 6.7, CYP2C19 inh 50.8*, PostGolgi yeast 0.0, CYP2C9 activ 0.3, CYP2C19 act 0.5 and CYP2C9 inhib 68.8*.
`CC1CCCCN1C(=O)CSc1nnc(-c2c[nH]c3ccccc23)o1` (configuration not stated) gave PostGolgi ctrl 14.1, CYP2C19 inh 78.6*, PostGolgi yeast 1.3, CYP2C9 activ 1.2, CYP2C19 act 0.2 and CYP2C9 inhib -15.3.
For CCC(=O)Nc1nc2cc(OC)ccc2s1 the results were PostGolgi ctrl 3.0, CYP2C19 inh 4.8, PostGolgi yeast 14.8, CYP2C9 activ 0.8, CYP2C19 act 1 and CYP2C9 inhib 16.1.
For Sc1oc(-c2ccccc2)cc1C=Nc1ccccc1 the results were PostGolgi ctrl 5.0, CYP2C19 inh 1.7, PostGolgi yeast -4.6, CYP2C9 activ 0.7, CYP2C19 act 1 and CYP2C9 inhib 29.0.
Screening O=c1c2ccccc2nc(SCc2nc3ccccc3s2)n1Cc1ccco1 returned PostGolgi ctrl 14.2, CYP2C19 inh 16.1, PostGolgi yeast 5.3, CYP2C9 activ 0.5, CYP2C19 act 0.8 and CYP2C9 inhib 54.8*.
Screening N#Cc1ccc(-c2ccccc2)nc1SCC(=O)c1cccc(Cl)c1 returned PostGolgi ctrl -4.2, CYP2C19 inh 30.6, PostGolgi yeast -1.2, CYP2C9 activ 0.4, CYP2C19 act 0.7 and CYP2C9 inhib 63.0*.
`O=C(Nc1ncccc1Cl)C1COc2ccccc2O1` (configuration not stated) gave PostGolgi ctrl 5.3, CYP2C19 inh 46.5, PostGolgi yeast 19.4, CYP2C9 activ 1.1, CYP2C19 act 0.5 and CYP2C9 inhib -8.8.
`O=C(COC(=O)c1ccc(S(=O)(=O)NCc2ccco2)cc1)NC1CCCCC1` gave PostGolgi ctrl -6.6, CYP2C19 inh 3.2, PostGolgi yeast 16.8, CYP2C9 activ 0.7, CYP2C19 act 1 and CYP2C9 inhib 31.4.
For CC(C)Sc1nc2c(c(=O)[nH]c(=O)n2C)n1CCc1ccccc1 the results were PostGolgi ctrl 31.2*, CYP2C19 inh 14.5, PostGolgi yeast -0.7, CYP2C9 activ 0.9, CYP2C19 act 0.9 and CYP2C9 inhib 8.5.
O=C(c1cc(-c2cccs2)on1)N1CCCc2ccccc21 was read as PostGolgi ctrl 29.4, CYP2C19 inh 93.4*, PostGolgi yeast 5.1, CYP2C9 activ 0.7, CYP2C19 act 0.1 and CYP2C9 inhib 25.8.
For O=C1c2ccccc2C(=O)N1CCSc1ccccc1 the results were PostGolgi ctrl 1.7, CYP2C19 inh 52.3*, PostGolgi yeast -2.5, CYP2C9 activ 0.8, CYP2C19 act 0.5 and CYP2C9 inhib 22.2.
Screening Cc1cc(C)c(C)c(S(=O)(=O)NCC(=O)N2CCCC2)c1C returned PostGolgi ctrl 0.7, CYP2C19 inh 77.9*, PostGolgi yeast 22.8, CYP2C9 activ 1.3, CYP2C19 act 0.2 and CYP2C9 inhib -34.0.
`O=C(Cc1cc(=O)[nH]c(=O)[nH]1)NCCN1CCOCC1` gave PostGolgi ctrl 0.6 and PostGolgi yeast 0.5.
CCCC(=O)NCCCc1nc2ccccc2n1CCC was read as PostGolgi ctrl 40.3*, CYP2C19 inh 7.2, PostGolgi yeast 9.0, CYP2C9 activ 1.5, CYP2C19 act 0.9 and CYP2C9 inhib -46.8.
Screening COc1ccc(OC)c(Nc2ncnc3ccccc23)c1 returned PostGolgi ctrl -0.6, CYP2C19 inh 24.1, PostGolgi yeast 25.4, CYP2C9 activ 0.8, CYP2C19 act 0.8 and CYP2C9 inhib 15.5.
Screening COC(=O)c1sccc1NC(=S)N1CCCCC1C (configuration not stated) returned PostGolgi ctrl 22.0, CYP2C19 inh 62.8*, PostGolgi yeast -14.9, CYP2C9 activ 0.8, CYP2C19 act 0.4 and CYP2C9 inhib 22.0.
